44 sequences from paper PMC7819943, “Rice protein-binding microarrays: a tool to detect cis-acting elements near promoter regions in rice” can be followed below.

The full ranking holds about 68,000 sequences; the median of “fluorescence intensity (a.u.)” is about 9,100, and the highest 2% start at about 16,000. The sample holds the highest values, similar sequences and a random draw of the others, so the mix is not that of the screen.

For this assay, the target named is OsWRKY34 (Oryza sativa, UniProt Q0JBA9 1-250). The experiment in a line: protein-binding microarray (RPBM); PBS, 2% BSA, 51.3 ng/ul salmon testes DNA, 50 uM zinc acetate, 200 nM TF, 25 C, 1 h; high values mean tight binding. Particulars: protein: recombinant; tags: N-terminal polyhistidine and DsRed monomer fusion (pET32a); label: CyDye5-dUTP incorporated in the synthesized complementary strand; 3' TTTTT single-stranded linker to array surface; dsDNA, one strand shown. Summed up: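 Ni–NTA purification followed expression in E. coli BL21-CodonPlus of transcription factors fused N-terminally to a polyhistidine tag and DsRed. At 200 nM in PBS with 2% BSA, salmon testes DNA and 50 µM zinc acetate, the protein was incubated for 1 h at 25 °C with a custom Agilent array that had been primer-extended with Cy5-dUTP and blocked with 2% BSA. After washing, the array was read on an Axon 4000B scanner. The binding signal is per-feature fluorescence intensity in arbitrary units.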
Sequence of OsWRKY34 (Q0JBA9 entry or part of it): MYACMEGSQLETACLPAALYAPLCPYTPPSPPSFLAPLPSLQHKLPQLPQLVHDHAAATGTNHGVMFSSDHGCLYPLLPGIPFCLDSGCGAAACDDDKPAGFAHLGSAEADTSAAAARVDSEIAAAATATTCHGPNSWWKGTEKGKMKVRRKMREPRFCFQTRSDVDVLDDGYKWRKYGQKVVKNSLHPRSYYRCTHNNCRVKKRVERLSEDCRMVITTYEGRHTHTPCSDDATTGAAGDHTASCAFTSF
Regarding “CCATCAGTTGACCATGTGTTGACCGTTAACTCTCAAGTAACGGAGTCACCTAGTGCAG”, the binding signal was 9190 fluorescence intensity (a.u.). In the case of “TAAACTTGCTCTGATGCGCCCACACGGGGCCACGGCGCGCCGGAGTCACCTAGTGCAG” it was 9010 fluorescence intensity (a.u.); in that of “CATCGACTACCTGCCATTCTTCTACTCCAGGGTCTTCTCGCGGAGTCACCTAGTGCAG”, 9510 fluorescence intensity (a.u.).

Regarding “CAACGAGGAGCGATGCATATCTAGCAGTTTTGTTTTTCATCGGAGTCACCTAGTGCAG”, the binding signal was 8420 fluorescence intensity (a.u.). The result for “TGGATCTGGTGTGTTAGTTTGGATTTGTGTTTGTCCTTTTCGGAGTCACCTAGTGCAG” reads 12600 fluorescence intensity (a.u.).

With “CGAAATGTTTGACGTCGTTGACTTTTTAGCACATGTTTAACGGAGTCACCTAGTGCAG”, the binding signal was 22800 fluorescence intensity (a.u.). As to “CACTAAACGGCCAAAATCTTCCATCGTATAGTTACGTCACCGGAGTCACCTAGTGCAG”, the binding signal is 8410 fluorescence intensity (a.u.). The result for “AAGAAATCTTCCCTGTCCTACCTTTTCTTCTCACTGTATGCGGAGTCACCTAGTGCAG” reads 8860 fluorescence intensity (a.u.). The result for “GTTTCAAAATATTTGACACCGTTGACTTTTTAGTACGTGTCGGAGTCACCTAGTGCAG” reads 19100 fluorescence intensity (a.u.); that for “CTACTTATCATCCATTTAAACATGCTACTAGTCATTCTTCCGGAGTCACCTAGTGCAG”, 10200 fluorescence intensity (a.u.); that for “CTTGGGCGTCTTGTGTTTGTGGGTGAGGTAGCCAGCTGCCCGGAGTCACCTAGTGCAG”, 9910 fluorescence intensity (a.u.). The result for “ACTTGTTTTACGTTCGGCTAATTAGCTGTTTGACCGTTTCCGGAGTCACCTAGTGCAG” reads 15300 fluorescence intensity (a.u.); that for “GGGCTGTTATCTCTGATGTGTTTTCTGCCTCTCATGTCATCGGAGTCACCTAGTGCAG”, 17000 fluorescence intensity (a.u.); that for “CTCTCCGTGCATCTATATAAACTGGCCCTGATCAATCTCACGGAGTCACCTAGTGCAG”, 9650 fluorescence intensity (a.u.).

On to “AGATTTGGTTTTTTAGGCCGGTTTTTCGTTTTGTCGCCCTCGGAGTCACCTAGTGCAG”, for which the binding signal is 8750 fluorescence intensity (a.u.). In the case of “ACTTTCTTTTTGGGCCTGAAACCACGACGGCCCTTTGTTCCGGAGTCACCTAGTGCAG” it was 8760 fluorescence intensity (a.u.); in that of “GGAGGTGGGGAGGGGAGGAGAGGGGAAGAAGGAAGAAAAACGGAGTCACCTAGTGCAG”, 13300 fluorescence intensity (a.u.); in that of “CGTTGACTTTTTAGTACATGTTTGACCATTCGTCTTATTCCGGAGTCACCTAGTGCAG”, 36100 fluorescence intensity (a.u.). As for “ACACTCTCGCCGTCGCCGCCTCCTCGCCTCCGCTTACTCCCGGAGTCACCTAGTGCAG”, the binding signal is 16700 fluorescence intensity (a.u.). The result for “TTTCAGAGCTATTTGGCCTTTAATACACTTTCCTATTAAGCGGAGTCACCTAGTGCAG” reads 8710 fluorescence intensity (a.u.); that for “TTCTACAGGAGTATCATCATCTTTGTGTTCTGGCTCCTGTCGGAGTCACCTAGTGCAG”, 9040 fluorescence intensity (a.u.). In the case of “TTTCCTTTACTTTGGTGGTTCTTTTTTTTTTCTTTGTTTCCGGAGTCACCTAGTGCAG” it was 11400 fluorescence intensity (a.u.); in that of “TATAGGCCACTTGTGCCTCGGCTCACGTTGACCTGCCTTACGGAGTCACCTAGTGCAG”, 8170 fluorescence intensity (a.u.). In the case of “TTTCGATTGTTGTTTATTTTCCAGCATTAGTTTTTAAATCCGGAGTCACCTAGTGCAG” it was 8320 fluorescence intensity (a.u.); in that of “GGGATTTGGTGGCTGCTCGCCTCTCGCGTTTCTTTTGCTGCGGAGTCACCTAGTGCAG”, 10200 fluorescence intensity (a.u.). “GTATTATGGGTGGAGGCGGGCGGCTGAGCTGTTCCTGGGCCGGAGTCACCTAGTGCAG”: the binding signal was 8880 fluorescence intensity (a.u.). In the case of “TTCCTTTTTTTACGTGGCAACAGTTAGGGGTGGGCATTCGCGGAGTCACCTAGTGCAG” it was 18400 fluorescence intensity (a.u.); in that of “CCGCTCTGATTCGCAAACTATAACACCAAACAAACGGGCGCGGAGTCACCTAGTGCAG”, 20100 fluorescence intensity (a.u.). The result for “TTCCTGTTCCTGCAAGAAAACGCTCATCCTCTTGCTTTTTCGGAGTCACCTAGTGCAG” reads 9650 fluorescence intensity (a.u.); that for “GGTGCGTGTTCGGGATGGGGTTCGGGTTCAATTTCAGGTTCGGAGTCACCTAGTGCAG”, 16700 fluorescence intensity (a.u.); that for “GTGAAGTGTGGTTTAAAAATGGTTGCCTGGTCACTTTATCCGGAGTCACCTAGTGCAG”, 9020 fluorescence intensity (a.u.). As to “GTTTTGTATGGTTCTCTGGATATATTACTGCCTGTAAATTCGGAGTCACCTAGTGCAG”, the binding signal is 8320 fluorescence intensity (a.u.).

Regarding “CCGTTGACTTGGATTTGTTCCTTTTTCATTTTTTATCGTTCGGAGTCACCTAGTGCAG”, the binding signal was 14700 fluorescence intensity (a.u.). The result for “TTGGCGAGCGAGCTGTGTGGTGGTGGTGGTGGGTGAGTGGCGGAGTCACCTAGTGCAG” reads 13600 fluorescence intensity (a.u.); that for “CAAAATGTTTGACATCGTTGACTTTTTAGCACATGTTTGACGGAGTCACCTAGTGCAG”, 15300 fluorescence intensity (a.u.); that for “TGGCGGCGTGGAGCCGCGAGGGCGGTGGCGGCGGGGAGTTCGGAGTCACCTAGTGCAG”, 10400 fluorescence intensity (a.u.). The result for “CATTTTATTGTGAACTTTTTCCTTTTAAACTCGATGTTTACGGAGTCACCTAGTGCAG” reads 10700 fluorescence intensity (a.u.). For the sequence “CACTCGTTTTCAGATCATTTTCCATGGCGCCATGGCGCCTCGGAGTCACCTAGTGCAG”, the binding signal was 8500 fluorescence intensity (a.u.). In the case of “CGAGAAGGGGATGGGGAGGAGGAGAGGGAGCGGGAGAGGGCGGAGTCACCTAGTGCAG” it was 10100 fluorescence intensity (a.u.); in that of “CAACGGCGGTGGCGGCGGCGGCGGCGGCGGGGCGGCGTCGCGGAGTCACCTAGTGCAG”, 8370 fluorescence intensity (a.u.). In the case of “GGGTTTGGGGTTGCGATTGGGATTGGTAGGGAGGCTGATGCGGAGTCACCTAGTGCAG” it was 8280 fluorescence intensity (a.u.). “ATCTAGCCTATCGCTCTTGTGTTCTCGGTGTGTACTTGGTCGGAGTCACCTAGTGCAG”: the binding signal is 16600 fluorescence intensity (a.u.). Turning to “GCGCCGACTGCCCGTCCGCCCCGTTGCTGCTGTGCGCACTCGGAGTCACCTAGTGCAG”, the binding signal is 8290 fluorescence intensity (a.u.). The result for “GTTGGTTTTTACATTTGTTTGCTCGAGTCATATATGTCGTCGGAGTCACCTAGTGCAG” reads 9010 fluorescence intensity (a.u.).
